Among the data in PubChem BioAssay (NCATS) are outcome, Potency and activity change, negative = cytotoxic values, retold here.

A short description of test [1]: qHTS assay for measurement of the activity of small molecule inhibitors on Zika virus induced Caspase-3 activity in human astrocytoma cells (AID 1224859).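 Further: plate controls were ZIKV-infected untreated cells for no effect and uninfected cells for full effect.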 The method, boiled down: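 In SNB-19 cells plated at 250 cells/well and grown 16-20 h, compounds were applied 1 h before ZIKV (2 FFU/cell). Six hours later caspase-3/7 luminescence was recorded.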
Background: Quantitative high-throughput screening tests each substance at several concentrations.

Test [2] can be described thus: qHTS assay to identify small molecule inhibitors of chordoma cells - UCH-1 (AID 1259355). Further: nearly all actives have a fitted effect of over 55% in size. Further: potency means the concentration at half of the fitted maximal effect; series mostly up to about 46 µM. The method in brief: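 Luminescent ATP read-out (CellTiter-Glo, 30min at room temperature) measured viability of UCH-1 cells exposed for 48hr to test drugs at 15 concentrations, co-dosed with a five-agent combination of auranofin, camptothecin, doxorubicin, rubitecan and topotecan.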

A short description of test [3]: qHTS assay to identify small molecule inhibitors of chordoma cells - UCH-2 (AID 1259356). Further: potency means the concentration at half of the fitted maximal effect.
Test [4] is described as follows: P-glycoprotein substrates identified in KB-8-5-11 adenocarcinoma cell line, qHTS therapeutic library screen (AID 1346987). Further: nearly all actives have a fitted effect of over 65% in size. Further: potency means the concentration at half of the fitted maximal effect. The method in brief: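 Steps: plate 500 KB-8-5-11 cells/well in DMEM + 10% FCS (colchicine removed); pin compounds in dose-response; incubate 72 h, 37 degree C, 5% CO2; add CellTiter-Glo, 5 min; read luminescence.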
For test [5], the target named is Atrial natriuretic peptide receptor 1 (Homo sapiens) (UniProt P16066). Kind of test: Natriuretic polypeptide receptor (hNpr1) antagonism - Pilot screen (AID 1347049; calls by dose curve;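 further: agonist-evoked cGMP luminescence read 20 min after hNppA addition; series mostly up to about 58 µM; on the % scale 0 is the no-effect control and ±100 the full control effect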). The method, boiled down: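 HEK293 cells co-expressing hNpr1 and the GloSensor pGS-40F cGMP luciferase sensor were preloaded with 2% GloSensor reagent for 2 h. Compounds were added for 30 min at room temperature, then cells were stimulated with 0.1 nM hNppA for 20 min before luminescence readout.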

The target in test [6] is Atrial natriuretic peptide receptor 2 (Homo sapiens) (UniProt P20594). Kind of test: Natriuretic polypeptide receptor (hNpr2) antagonism - Pilot subtype selectivity assay (AID 1347050; calls by dose curve; further: on the % scale 0 is the no-effect control and ±100 the full control effect). The method, boiled down: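 cGMP-sensor HEK293/hNpr2 cells; 2% GloSensor reagent 2 h RT; compounds 30 min; baseline luminescence read; 1 nM hNppC agonist 20 min RT; final luminescence read by CCD camera. Antagonism = reduced post-agonist signal.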

A short description of test [7]: NS1 protein of Zika virus - qHTS assay to identify small molecule inhibitors in human HEK 293 cells (AID 1347053).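 Further: series mostly up to about 46 µM; plate controls were infected untreated cells for no effect and uninfected cells for full effect; nearly all actives have a fitted effect of over 55% in size.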 The method, boiled down: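 HEK 293; 20 h pre-culture, 37 C/5% CO2; cpd 1 h pre-infection; ZIKV MR766, MOI = 0.5, 24 h, 37 C; TR-FRET NS1 readout (two anti-NS1 Abs); norm. to no-virus vs infected.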
Test [8] addresses T1, Tyrosine-protein phosphatase non-receptor type substrate 1 (Homo sapiens) + Leukocyte surface antigen CD47 (Homo sapiens) (UniProt P78324+Q08722). Kind of test: CD47-SIRPalpha protein protein interaction - LANCE assay qHTS validation (AID 1347057; active means well fitted curve in the direction sought with a large enough effect in the signal ratio, with a control signal flat, not every such curve was filed as active; the % refers to the signal ratio; further: series mostly up to about 38 µM; 0% is about no effect). The method in brief: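 First, His-tagged CD47 and Eu-labelled anti-His antibody met the compound for 30 min; next, site-specifically biotinylated SIRPalpha was added for 30 min; finally streptavidin-APC was added before reading the TR-FRET ratio.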

Test [9] concerns the target T1, Tyrosine-protein phosphatase non-receptor type substrate 1 (Homo sapiens) + Leukocyte surface antigen CD47 (Homo sapiens). The experiment in a line: CD47-SIRPalpha protein protein interaction - HTRF assay qHTS validation (AID 1347058; active means well fitted curve in the direction sought with a large enough effect in the signal ratio, not every such curve was filed as active; the % refers to the signal ratio; further: series mostly up to about 38 µM; 0% is about no effect). The method, boiled down:
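TR-FRET read (Ch1/Ch2 ratio) of soluble extracellular CD47 and Avi-biotinylated SIRPalpha domains in PBS pH 7.4 with 0.05% IGEPAL; 7-point compound titration. Sequential 30 min room-temperature steps; non-biotinylated SIRPalpha as control inhibitor.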

For test [10] the target is unchanged. Kind of test: CD47-SIRPalpha protein protein interaction - Alpha assay qHTS validation (AID 1347059).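 Further: bead proximity luminescence from CD47 binding SIRPalpha after compound preincubation with SIRPalpha; on the % scale 0 is the no-effect control and ±100 the full control effect.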 The method in brief: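 Soluble extracellular domains: Avi-tag biotinylated SIRPalpha (25 nM) preincubated 30 min RT with compound, then 6His-CD47 (12.5 nM) 30 min; Ni-NTA acceptor and streptavidin donor beads (10 ug/mL) 30 min, AlphaScreen read. PBS pH 7.4, 0.05% IGEPAL.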

The target of test [11] is Parathyroid hormone/parathyroid hormone-related peptide receptor (Homo sapiens) (UniProt Q03431). The experiment in a line: qHTS for PTHR1 Agonists: Optimization Screen against the NCGC LOPAC library (AID 1347079).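 Further: GloSensor cAMP luminescence in HEK-293 GP2 cells expressing human PTHR1 with IBMX; 0% is about no effect.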 The method, boiled down: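 Agonist readout: GloSensor cAMP luminescence, read after 15 min at room temperature. HEK-293-derived GP2 line carries PTHR1; compounds tested as a titration for 1 hr at 37C in presence of IBMX. M-PTH (1-15) served as control.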

Test [12] can be described thus: qHTS of pediatric cancer cell lines to identify multiple opportunities for drug repurposing: Primary screen for TC32 cells (AID 1347089). Further: nearly all actives have a fitted effect of over 60% in size. Further: potency means the concentration at half of the fitted maximal effect. On activity change, negative = cytotoxic: on the % scale 0 is the no-effect control and ±100 the full control effect. The method in brief: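 Measured quantity: luminescence from CellTiter-Glo, reflecting metabolically active TC32 cells following 48 h of compound. Curves came straight from multi-point titrations, with 8 or 11 points in primary and 11 in confirmatory screening.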

The nature of test [13]: qHTS of pediatric cancer cell lines to identify multiple opportunities for drug repurposing: Primary screen for DAOY cells (AID 1347090). Further: nearly all actives have a fitted effect of over 55% in size. Further: potency means the concentration at half of the fitted maximal effect.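 On activity change, negative = cytotoxic: series mostly up to about 46 µM; plate controls were DMSO for no effect and bortezomib for full effect.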 The method in brief: (§1)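 Eight- or eleven-point concentration series, 48 h treatment at 37 degrees C in growth media; readout CellTiter-Glo luminescence. Potency and efficacy were taken from the concentration-response curves.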
Test [14] can be described thus: qHTS of pediatric cancer cell lines to identify multiple opportunities for drug repurposing: Primary screen for SJ-GBM2 cells (AID 1347091). Further: potency means the concentration at half of the fitted maximal effect.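 On activity change, negative = cytotoxic: plate controls were DMSO neutral control for no effect and bortezomib for full effect.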 The method, boiled down:
as §1

Test [15] is described as follows: qHTS of pediatric cancer cell lines to identify multiple opportunities for drug repurposing: Primary screen for A673 cells (AID 1347092). Further: on the % scale 0 is the no-effect control and ±100 the full control effect; nearly all actives have a fitted effect of over 45% in size. The method, boiled down:
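Cells are plated, rested 5 h, dosed by pintool, incubated 48 h, then lysed with CellTiter-Glo and read by luminescence. DMSO is the neutral control; bortezomib at 2.3 uM final is the positive control.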

Test [16] in a line: Natriuretic polypeptide receptor (hNpr1) antagonism - Pilot counterscreen GloSensor control cell line (AID 1347045; calls by dose curve; further: potency means the concentration at half of the fitted maximal effect). The method, boiled down:
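Luminescence was read before and 20 min after adding 50 uM SNP, which stimulates soluble guanylyl cyclase. The HEK293 cells expressing the GloSensor cGMP sensor had been preloaded with 2% reagent for 2 h and treated with compound.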
A general note: A counterscreen serves to expose hits that act by an unwanted route or on another target.

Each structure is given as a SMILES string. Values without a mark were called inactive. Inconclusive results are not listed. The source made the active and inactive calls. Unless noted, the call rests on the fitted dose curve; in most records, active means well fitted curve in the direction sought with a large enough effect; inconclusive means small, poorly fitted or top-dose-only effect, or another doubt; inactive means no such curve, though single readings can be large; an effect the other way counts as inactive or inconclusive.

Sequence of Atrial natriuretic peptide receptor 2 (Homo sapiens) (P20594 whole entry, looked up): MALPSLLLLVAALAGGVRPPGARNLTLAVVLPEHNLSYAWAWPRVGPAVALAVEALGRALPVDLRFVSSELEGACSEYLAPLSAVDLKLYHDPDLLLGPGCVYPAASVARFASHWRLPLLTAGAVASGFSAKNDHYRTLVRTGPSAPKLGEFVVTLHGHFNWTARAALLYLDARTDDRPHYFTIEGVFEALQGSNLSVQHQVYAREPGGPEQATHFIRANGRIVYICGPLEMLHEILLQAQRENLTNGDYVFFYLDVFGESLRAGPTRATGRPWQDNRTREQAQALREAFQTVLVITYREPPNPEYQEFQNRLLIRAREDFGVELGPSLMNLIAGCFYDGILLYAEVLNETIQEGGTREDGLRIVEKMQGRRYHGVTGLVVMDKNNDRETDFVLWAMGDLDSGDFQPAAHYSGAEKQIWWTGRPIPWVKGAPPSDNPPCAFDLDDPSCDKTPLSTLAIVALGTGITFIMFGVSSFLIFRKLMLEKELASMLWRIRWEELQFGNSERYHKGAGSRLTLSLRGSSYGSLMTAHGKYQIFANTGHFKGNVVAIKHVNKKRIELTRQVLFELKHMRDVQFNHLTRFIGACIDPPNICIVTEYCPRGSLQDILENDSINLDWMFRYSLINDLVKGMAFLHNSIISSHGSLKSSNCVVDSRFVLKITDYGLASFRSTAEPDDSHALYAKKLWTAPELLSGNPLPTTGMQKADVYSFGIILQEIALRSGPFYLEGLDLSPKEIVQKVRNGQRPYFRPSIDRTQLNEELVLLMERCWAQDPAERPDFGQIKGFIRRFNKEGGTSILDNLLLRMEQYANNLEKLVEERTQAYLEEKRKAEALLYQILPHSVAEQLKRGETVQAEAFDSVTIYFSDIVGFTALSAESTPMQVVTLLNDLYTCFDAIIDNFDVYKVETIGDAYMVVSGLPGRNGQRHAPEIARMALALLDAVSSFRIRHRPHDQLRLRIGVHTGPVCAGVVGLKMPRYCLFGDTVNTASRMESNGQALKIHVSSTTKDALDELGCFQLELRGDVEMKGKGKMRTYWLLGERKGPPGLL
Sequence of Atrial natriuretic peptide receptor 1 (Homo sapiens) (P16066 whole entry, looked up): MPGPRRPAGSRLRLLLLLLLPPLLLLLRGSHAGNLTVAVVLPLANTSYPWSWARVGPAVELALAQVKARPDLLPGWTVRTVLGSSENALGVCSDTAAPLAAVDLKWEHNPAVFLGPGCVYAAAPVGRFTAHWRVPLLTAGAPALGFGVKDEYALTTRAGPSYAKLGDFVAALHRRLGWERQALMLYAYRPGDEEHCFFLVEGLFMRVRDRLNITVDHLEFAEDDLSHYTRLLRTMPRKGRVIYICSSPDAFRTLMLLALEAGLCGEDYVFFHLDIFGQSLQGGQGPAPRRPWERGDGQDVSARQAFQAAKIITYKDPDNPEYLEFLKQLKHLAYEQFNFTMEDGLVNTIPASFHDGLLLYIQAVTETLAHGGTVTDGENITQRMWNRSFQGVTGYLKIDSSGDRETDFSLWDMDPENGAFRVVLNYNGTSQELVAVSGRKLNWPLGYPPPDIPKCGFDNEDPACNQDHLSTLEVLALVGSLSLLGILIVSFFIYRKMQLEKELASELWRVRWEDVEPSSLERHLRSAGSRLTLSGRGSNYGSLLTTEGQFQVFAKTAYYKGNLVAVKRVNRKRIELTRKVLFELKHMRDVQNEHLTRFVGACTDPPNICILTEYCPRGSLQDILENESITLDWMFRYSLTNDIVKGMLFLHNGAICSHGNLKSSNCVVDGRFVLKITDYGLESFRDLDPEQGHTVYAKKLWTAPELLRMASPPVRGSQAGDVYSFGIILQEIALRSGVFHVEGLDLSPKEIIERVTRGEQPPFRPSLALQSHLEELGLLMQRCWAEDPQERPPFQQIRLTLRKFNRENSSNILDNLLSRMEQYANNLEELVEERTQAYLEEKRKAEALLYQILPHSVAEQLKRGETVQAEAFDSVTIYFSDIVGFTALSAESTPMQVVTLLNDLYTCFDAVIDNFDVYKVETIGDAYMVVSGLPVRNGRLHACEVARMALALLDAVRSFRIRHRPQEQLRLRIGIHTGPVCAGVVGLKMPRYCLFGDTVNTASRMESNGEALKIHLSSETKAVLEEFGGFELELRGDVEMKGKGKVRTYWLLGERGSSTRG
Sequence of Parathyroid hormone/parathyroid hormone-related peptide receptor (Homo sapiens) (Q03431 whole entry, looked up): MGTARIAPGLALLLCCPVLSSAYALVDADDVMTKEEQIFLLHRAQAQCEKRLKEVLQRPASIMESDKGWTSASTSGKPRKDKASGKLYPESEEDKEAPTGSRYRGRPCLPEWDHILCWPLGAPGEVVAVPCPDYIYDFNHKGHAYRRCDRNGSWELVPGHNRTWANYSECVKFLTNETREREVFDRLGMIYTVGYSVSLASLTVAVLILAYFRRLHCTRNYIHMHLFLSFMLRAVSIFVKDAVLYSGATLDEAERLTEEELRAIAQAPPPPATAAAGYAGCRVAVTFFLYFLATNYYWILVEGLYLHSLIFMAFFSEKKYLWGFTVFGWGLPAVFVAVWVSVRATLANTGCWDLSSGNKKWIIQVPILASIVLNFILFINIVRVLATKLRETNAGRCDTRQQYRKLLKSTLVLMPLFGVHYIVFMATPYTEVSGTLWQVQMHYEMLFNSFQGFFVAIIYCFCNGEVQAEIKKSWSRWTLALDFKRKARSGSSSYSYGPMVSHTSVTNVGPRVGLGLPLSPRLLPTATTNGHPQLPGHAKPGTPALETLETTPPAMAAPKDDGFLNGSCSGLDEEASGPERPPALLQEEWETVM
T1 sequence (P78324 whole entry, looked up): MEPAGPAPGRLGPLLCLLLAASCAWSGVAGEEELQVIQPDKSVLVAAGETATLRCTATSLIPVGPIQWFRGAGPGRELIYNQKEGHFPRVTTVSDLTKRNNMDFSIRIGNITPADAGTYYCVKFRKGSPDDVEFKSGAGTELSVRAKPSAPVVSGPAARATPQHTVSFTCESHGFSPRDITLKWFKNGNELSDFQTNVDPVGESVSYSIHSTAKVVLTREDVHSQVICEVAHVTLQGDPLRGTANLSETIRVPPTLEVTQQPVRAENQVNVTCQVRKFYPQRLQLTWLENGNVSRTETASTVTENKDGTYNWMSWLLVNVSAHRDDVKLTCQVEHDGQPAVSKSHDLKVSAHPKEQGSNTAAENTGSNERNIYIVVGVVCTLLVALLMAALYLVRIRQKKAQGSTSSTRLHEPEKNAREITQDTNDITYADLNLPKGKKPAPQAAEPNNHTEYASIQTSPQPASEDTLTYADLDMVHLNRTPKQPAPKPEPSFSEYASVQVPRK
T1 sequence (Q08722 whole entry, looked up): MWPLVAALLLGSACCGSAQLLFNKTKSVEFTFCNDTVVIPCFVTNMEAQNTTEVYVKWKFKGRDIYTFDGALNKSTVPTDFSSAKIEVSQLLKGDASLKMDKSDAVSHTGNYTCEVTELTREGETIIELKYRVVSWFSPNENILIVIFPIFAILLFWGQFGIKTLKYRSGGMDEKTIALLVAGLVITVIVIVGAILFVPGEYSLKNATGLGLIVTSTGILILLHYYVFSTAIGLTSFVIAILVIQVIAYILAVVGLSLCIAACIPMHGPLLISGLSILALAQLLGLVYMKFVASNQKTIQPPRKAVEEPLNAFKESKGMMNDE

Consider `CN(C)C(=O)Oc1cccc([N+](C)(C)C)c1`, for which the call in test [1], in test [7], in test [8], in test [9] and in test [11] was inactive. Moreover, the Potency result in test [2], in [3], in test [4], in test [5], in test [6] and in test [10] was “inactive” in each case. Besides, the Potency entry in test [12], in test [13], in test [14] and in test [15] was “inactive” in each case.
In the case of `C[N+](C)(C)CCOC(=O)CCC(=O)OCC[N+](C)(C)C`, the result in test [1], in [7], in [8] and in [11] was inactive. For the same compound, the Potency entry in [2], in [3], in [4], in [16], in [5] and in test [6] was “inactive” throughout. Besides, the Potency entry in [10], in test [12], in test [13], in [14] and in test [15] was “inactive” throughout.
Take `CCn1cc(C(=O)O)c(=O)c2cc3c(cc21)OCO3`: the compound was classed as inactive in test [1], in test [7], in test [8], in test [9] and in test [11]. The Potency result in test [2], in [3], in test [4], in test [16], in test [5] and in [6] was “inactive” each time. Besides, the Potency result in test [10], in test [12], in test [14] and in [15] was “inactive” each time.
Turning to `NC/C=C/C(=O)O`, the outcome in test [1], in [7], in test [8], in [9] and in test [11] was inactive. Moreover, the Potency entry in test [2], in test [3], in test [4], in test [16], in test [5] and in test [6] was “inactive” throughout. Further, the Potency entry in test [10], in test [12], in test [13], in test [14] and in [15] was “inactive” throughout.
With `CN(C)CCOC(=O)COc1ccc(Cl)cc1`, the result in test [1], in test [7], in test [8], in test [9] and in test [11] was inactive. Besides, the Potency result in test [2], in test [3], in test [4], in test [16], in [5] and in [6] was “inactive” throughout. Also, the Potency entry in [10], in test [12], in test [13], in [14] and in test [15] was “inactive” in each case.
For the compound `CNC1(C)C2CCC(C2)C1(C)C` (configuration not stated), the compound was called inactive in test [1], in test [7], in test [8] and in [11]. Also, the Potency entry in test [2], in test [3], in test [4], in test [16], in test [5] and in test [6] was “inactive” in each case. In addition, the Potency result in test [12], in test [13], in test [14] and in test [15] was “inactive” each time.
As for `CCN(CC)CC(=O)Nc1c(C)cccc1C`, the compound was called inactive in test [1], in [7], in test [8], in test [9] and in test [11]. Also, the Potency result in [2], in [3], in [4], in test [5], in [6] and in [10] was “inactive” in each case. The Potency result in test [12], in test [13], in test [14] and in [15] was “inactive” in each case.
As for `COCC(=O)O[C@]1(CCN(C)CCCc2nc3ccccc3[nH]2)CCc2cc(F)ccc2[C@@H]1C(C)C`, the outcome in test [1], in test [7], in test [8], in test [9] and in [11] was inactive. In addition, the Potency in test [2] is 31.6 µM (active); in test [3], 14.6 µM (active); in test [4], 2.31 µM (active); in [16], 26.1 µM (active). Further, the Potency entry in test [5], in test [10] and in test [13] was “inactive” each time.
On to `CC(C)[N+](C)(CCOC(=O)C1c2ccccc2Oc2ccccc21)C(C)C`, for which the result in test [1], in test [7], in test [8] and in [11] was inactive. Besides, the Potency entry in [2], in test [3], in test [4], in [16], in test [5] and in test [6] was “inactive” in each case. Besides, the Potency entry in test [12], in test [13], in [14] and in [15] was “inactive” each time.
Take `O=C(O)CCCCCCCC(=O)O`: the compound was called inactive in [1], in test [7], in test [8] and in test [11]. The Potency entry in [2], in test [3], in test [4], in test [16], in test [5] and in test [6] was “inactive” throughout. The Potency result in [10], in test [12], in test [13], in test [14] and in test [15] was “inactive” in each case.
`O=C(O)CN(CCOCCOCCN(CC(=O)O)CC(=O)O)CC(=O)O`: the result in test [1], in test [7], in [8], in [9] and in test [11] was inactive. The Potency result in test [2], in test [3], in [4], in test [16], in test [5] and in [6] was “inactive” throughout. Besides, the Potency entry in [10] is “inactive”. Further, the activity change, negative = cytotoxic was 12.3% [at 0.594 µM] in [12], 12.8% [at 0.597 µM] in test [13], 26.6% [at 0.597 µM] in [14] and 8.27% [at 0.597 µM] in test [15].
Turning to `CC(C(=O)O)c1ccc(CC2CCCC2=O)cc1` (configuration not stated), the result in [1], in [7], in test [8] and in test [11] was inactive. For the same compound, the Potency entry in [2], in test [3], in test [4], in test [5], in test [6] and in test [10] was “inactive” each time. The Potency result in test [12], in test [13], in test [14] and in [15] was “inactive” in each case.
Consider `Nc1nc(N)c2nc(-c3ccccc3)c(N)nc2n1`, for which the call in test [1], in test [7], in [8] and in [11] was inactive. For the same compound, the Potency result in test [2], in [3], in test [4], in [16], in test [5] and in [6] was “inactive” throughout. For the same compound, the Potency entry in test [10] is “inactive”. For the same compound, the values for the Potency in test [12], in test [13] and in [14] were 7.45 µM (active), 26.6 µM (active) and 6.68 µM (active), respectively.
In the case of `CCN1CCc2nc(N)oc2CC1`, the result in test [1], in test [7], in test [8] and in test [11] was inactive. For the same compound, the Potency result in [2], in test [3], in test [4], in test [16], in test [5] and in test [6] was “inactive” throughout. Further, the Potency entry in test [10], in test [12], in test [14] and in [15] was “inactive” each time.
For `c1ccc2c(c1)CCCC2C1=NCCN1` (configuration not stated), the compound was called inactive in [1], in test [7] and in [11]. Also, the Potency entry in [2], in test [3], in test [4], in test [16], in test [5] and in [6] was “inactive” each time. In addition, the Potency result in test [12], in test [14] and in [15] was “inactive” throughout.
Turning to `CCN(CC)CCNC(=O)c1ccc(NC(C)=O)cc1`, the call in test [1], in [7], in test [8] and in [11] was inactive. In addition, the Potency entry in test [2], in test [3], in [4], in [16], in test [5] and in test [6] was “inactive” each time. For the same compound, the Potency result in test [10], in [12], in [13], in test [14] and in [15] was “inactive” in each case.
